# Assay results taken from paper PMC5540273 (PLoS ONE, 2017).
# Tests used:
# Settings in all cases: concentration: 1 μM, replicates: in singlicate; n = 1
# CLK2 = system: CLK2
# CLK3 = system: CLK3
# CLK4 = system: CLK4
# CSF1R-autoinhibited = system: CSF1R-autoinhibited
# CSF1R = system: CSF1R
# CSK = system: CSK
# CSNK1A1L = system: CSNK1A1L
# CSNK1A1 = system: CSNK1A1
# CSNK1D = system: CSNK1D
# CSNK1E = system: CSNK1E
# 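Further: KINOMEscan kinase panel screen.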
SMILES,%Inh (CLK2),%Inh (CLK3),%Inh (CLK4),%Inh (CSF1R-autoinhibited),%Inh (CSF1R),%Inh (CSK),%Inh (CSNK1A1L),%Inh (CSNK1A1),%Inh (CSNK1D),%Inh (CSNK1E)
COc1ccc(NC(=O)c2ccoc2)cc1-c1ccc(C(=O)NCC2CC2)cc1 [GW810437],16%,0%,6%,3%,7%,0%,8%,0%,0%,3%
O=C(Nc1n[nH]c2nc(-c3ccccc3)ccc12)C1CC1 [SB-708999],0%,1%,0%,36%,0%,0%,15%,0%,13%,0%
Cc1ccc(C)c(NC(=O)Nc2ccc(C)c(-c3ccc(C(=O)Nc4ccncc4)cc3)c2)c1 [GSK1398473],0%,3%,0%,0%,89%,0%,11%,0%,0%,30%
COC(=O)Nc1nc2ccc(Oc3ccc(CC(=O)Nc4cc(C(F)(F)F)ccc4F)cc3)cc2[nH]1 [GW680903],0%,0%,3%,50%,71%,0%,0%,0%,0%,0%
O=C(Nc1n[nH]c2nc(-c3cccc(O)c3)ccc12)C1CC1 [SB-711805],20%,16%,0%,0%,0%,100%,6%,0%,11%,34%
CC(C)NCC(Cc1ccccc1)NC(=O)c1cc(Br)c(-c2ccnc3[nH]ccc23)s1.Cl.Cl (centres unmarked) [GSK1383281],44%,22%,25%,0%,46%,6%,5%,0%,26%,33%
Cl.Cl.NC(CNC(=O)c1cc(Br)c(-c2ccnc3[nH]ccc23)s1)c1ccccc1 (centres unmarked) [GSK1322949],88%,73%,91.5%,7%,29%,0%,47%,87%,89%,90.8%
Cc1ccc(NC(=O)c2ccc(Cl)c(Cl)c2)cc1-c1ccc(C(=O)Nc2ccncc2)cc1 [GSK1398460],0%,17%,17%,7%,99.9%,1%,8%,0%,7%,18%
Cn1cc(-c2ccc3c(c2)CCN3C(=O)Cc2cc(F)cc(C(F)(F)F)c2)c2c(N)ncnc21 [GSK2635225],19%,100%,18%,45%,95.3%,0%,1%,3%,22%,100%
O=C(Nc1c(F)cccc1F)c1cc(C(=O)c2ccccc2F)c[nH]1 [GSK1326180],0%,2%,0%,32%,1%,0%,5%,16%,0%,20%
CS(=O)(=O)c1cccc(CNc2nc(Nc3ccc4c(c3)CCC(=O)N4)ncc2C(F)(F)F)c1,22%,0%,24%,0%,20%,1%,0%,0%,0%,0%
Nc1ncc(-c2ccc3nccc(-c4ccncc4)c3c2)cc1S(=O)(=O)N1CCCCC1 [GSK1693850],67%,49%,72%,0%,4%,0%,0%,0%,24%,54%
Cc1cccc(Nc2nc(N[C@H]3CCCC[C@H]3N)ncc2C(N)=O)c1.Cl [GSK986310],28%,27%,24%,0%,78%,12%,59%,46%,50%,64%
CN1CCN(Cc2ccc(NC(=O)Nc3ccc(N(C)c4ccnc(Nc5ccc(CS(C)(=O)=O)cc5)n4)cc3)cc2)CC1.Cl [GW827654],0%,31%,0%,94.7%,100%,47%,0%,30%,15%,30%
CCNc1nccc(-c2c(-c3ccc(F)cc3)ncn2C2CCN(C)CC2)n1,45%,0%,13%,0%,0%,25%,56%,93%,98.6%,99.9%
CN(c1ccc2c(c1)nc(NCc1ccccc1)n2C)c1ccnc(Nc2ccc(CS(C)(=O)=O)cc2)n1.Cl [GW811603],0%,43%,0%,80%,100%,14%,0%,36%,0%,18%
CN(C)CCOc1ccc(-c2cc(-c3ccc(Cl)c(O)c3)c(-c3ccncc3)[nH]2)cc1.Cl.Cl [SB-684387],1%,5%,3%,30%,5%,7%,2%,23%,77%,94.6%
Cc1ccc(NC(=O)c2cccc(N3CCCCC3)c2)cc1-c1ccc(C(=O)NCC2CC2)cc1 [GSK1917008],1%,0%,32%,0%,45%,0%,18%,20%,27%,21%
COc1ccc(C)c(Nc2ccnc(Nc3ccc(-c4cnc[nH]4)cc3)n2)c1.Cl [GW784041],0%,7%,13%,0%,67%,9%,2%,21%,16%,27%
Nc1ncnc2scc(-c3ccc(NC(=O)Cc4cc(F)ccc4F)cc3)c12.O=C(O)C(F)(F)F [SB-731254-M],0%,14%,12%,79%,100%,9%,6%,15%,29%,0%
Cc1cc(-c2ccnc(Nc3cccc(C#N)c3)n2)cc(C)c1O [GSK1440913],89%,91.5%,95.8%,13%,14%,0%,30%,0%,76%,90.3%
Cl.O=C(Nc1ccc(Oc2ccc3[nH]c(NC(=O)c4ccco4)nc3c2)cc1)Nc1cc(C(F)(F)F)ccc1F [GW683134],0%,0%,61%,0%,99.8%,0%,0%,2%,10%,0%

SMILES,%Inh (CLK2),%Inh (CLK3),%Inh (CLK4),%Inh (CSF1R-autoinhibited),%Inh (CSF1R),%Inh (CSK),%Inh (CSNK1A1L),%Inh (CSNK1A1),%Inh (CSNK1D),%Inh (CSNK1E)
COc1ccc(C2=C(Nc3cccc(O)c3)C(=O)NC2=O)cc1 [SB-390766],84%,22%,85%,0%,0%,15%,7%,0%,94%,20%
CC(C)(C)c1ccc(C(=O)Nc2cn3cc(-n4ccnc4)ccc3n2)cc1,79%,16%,84%,0%,46%,0%,34%,60%,84%,70%
CSc1ccc(NC2=C(c3ccc(Cl)cc3)C(=O)NC2=O)cc1 [SB-317658],26%,0%,19%,0%,30%,21%,0%,20%,1%,6%
COc1cccc2c(-c3ccncc3)c(-c3ccc(F)cc3)nn12 [GW468513],0%,6%,17%,24%,0%,0%,50%,93.6%,90.7%,99.8%
CC(C)c1nc(-c2ccc(F)c(NS(=O)(=O)c3c(F)cccc3F)c2)c(-c2ccnc(Nc3ccc(N4CCOCC4)nc3)n2)s1 [GSK1804250],9%,6%,21%,14%,94.5%,97.4%,19%,10%,33%,36%
Cc1ccc(-c2ccc3occ(-c4ccc(S(C)=O)cc4)c3c2)nn1 (centres unmarked),0%,0%,70%,13%,0%,1%,0%,0%,0%,0%
Nc1cccc(-c2ccc3c(N)n[nH]c3c2)c1 [GSK2193613],10%,0%,64%,17%,2%,0%,13%,0%,8%,5%
COc1cccc(NC(=O)NCCNc2ccnc(Nc3ccc(F)cc3)n2)c1 [GSK1379879],0%,0%,20%,20%,11%,0%,0%,0%,0%,0%
Cl.Cl.NCC(NC(=O)c1cc(-c2cccnc2)c(-c2ccnc3[nH]ccc23)s1)c1ccccc1 (centres unmarked) [GSK1323434],51%,12%,60%,30%,44%,0%,77%,91.5%,96.7%,99%
COc1cc(Nc2nccc(N3CCC(NS(=O)(=O)c4ccc(NC(C)=O)cc4)CC3)n2)cc(OC)c1OC [GSK1379825],0%,23%,39%,7%,19%,0%,3%,8%,0%,21%
COC(=O)Nc1nc2ccc(Oc3ccc(NC(=O)Nc4cc(C(F)(F)F)ccc4F)cc3)cc2[nH]1.Cl [GW654607],0%,0%,48%,30%,99.8%,0%,0%,0%,0%,13%
O=C(Nc1n[nH]c2nc(-c3ccccc3O)ccc12)C1CC1 [SB-711880],16%,0%,11%,16%,0%,0%,76%,25%,0%,0%
COc1cc(Nc2ccnc3cc(-c4ccncc4)ccc23)cc(OC)c1OC.Cl [GW494610],0%,0%,29%,22%,49%,79%,18%,11%,46%,38%
CCn1cnc2c(NCc3ccccc3)ncnc21 [SKF-96418],10%,0%,14%,0%,0%,0%,0%,18%,20%,16%
Cc1ccc(NC(=O)c2ccnc(N3CCCCC3)c2)cc1-c1ccc(C(=O)NCC2CC2)cc1 [GW775610],0%,0%,0%,5%,23%,0%,20%,1%,0%,0%
Cn1cc(-c2cnc(N)c3c(-c4ccc5c(c4)CCN5C(=O)Cc4ccccc4)csc23)cn1 [GSK2593074],19%,0%,0%,39%,99.9%,20%,0%,21%,0%,1%
Cl.N#CCc1ccc(Nc2nccc(Nc3ccc(Oc4ccccc4)cc3)n2)cc1 [GW639905],9%,0%,3%,7%,35%,31%,0%,0%,0%,8%
Cc1cc(-c2c(-c3ccc(F)cc3)ncn2CCCN2CCOCC2)nc(N)n1 [SB-222517],30%,0%,16%,17%,14%,7%,0%,17%,7%,1%
Fc1cc(Cl)ccc1Nc1ccnc2cc(-c3ccc(CN4CCOCC4)o3)ccc12 [GW560109],0%,0%,15%,7%,94.2%,33%,0%,11%,19%,4%
CN(c1ccc(NC(=O)N2CCN(CCCN3CCOCC3)CC2)cc1)c1ccnc(Nc2ccc(CS(C)(=O)=O)cc2)n1.Cl [GW830899],0%,0%,0%,0%,66%,24%,79%,25%,5%,0%
Cc1ccc(Nc2ccnc(Nc3ccc(C)c(F)c3)n2)cc1O.Cl [GW582868],86%,3%,14%,25%,29%,0%,12%,0%,0%,19%
Cc1nn2c(=O)cc(N3CCO[C@H](C)C3)nc2n1Cc1cccc(Cl)c1Cl [GSK2373693],31%,4%,59%,0%,6%,56%,0%,16%,69%,25%
